Screening results deposited in PubChem by National Center for Advancing Translational Sciences (NCATS).
SMN2 splice up: qHTS Assay for Enhancers of SMN2 Splice Variant Expression; 2.8% of 210,000 active; AID 1458, 2008; HEK293 SMN2-luciferase splicing reporter, luminescence, 30-36 h; Potency, µM (doses to about 46.1 µM), inactives show at the highest dose activity change, positive = activation, hits mostly activators; note: % of control where 0% means no effect; nearly all actives have a fitted effect of over 55% in size
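qHTS luciferase splicing reporter: luminescence rises when SMN2 exon 7 is included in transfected HEK293 cells. Compound exposure lasted 30-36 h at 37C, with 4.5 mM final sodium butyrate as control, followed by a ONE-Glo read.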
NPC1 prom act: qHTS Assay for NPC1 Promoter Activators; Huh7 NPC1 promoter luciferase reporter, 24 h; Potency, µM (series often up to 9.22 µM), without a hit: at the top dose activation, hits mostly activators; 2.4% of 320,000 active; note: % of control where 0% means no effect; nearly all actives have a fitted effect of over 60% in size
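Stable NPC1-promoter luciferase Huh7 line; cpd (DMSO) 24 h, 37 °C, 5% CO2; Amplite luciferase reagent 10 min RT; luminescence readout. qHTS format.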
ELG1 genotoxic: qHTS screen for small molecules that induce genotoxicity in human embryonic kidney (HEK293T) cells expressing luciferase-tagged ELG1; Potency, µM (doses to about 46 µM), inactives show top-dose activity change, positive = activation, hits mostly activators; 1.3% of 330,000 active; AID 504466, 2011; HEK293T ELG1-luciferase reporter, luminescence, 16 h; note: % of control where 0% means no effect; nearly all actives have a fitted effect of over 60% in size
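Cells (2,000/well) expressing the ELG1-luciferase fusion are dosed by pin tool and kept 16 hr at 37 °C, 5% CO2. Signal comes from ONE-Glo luciferase reagent after 30 min at room temperature.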
Rab9 prom act: qHTS Assay for Rab9 Promoter Activators; 2.8% of 320,000 active; Huh7 Rab9 promoter-luciferase reporter, luminescence, 24 h; Potency, µM (doses to about 9.22 µM), for the others: at the top dose activation, negative = inhibition, usual class: activators; note: % of control where 0% means no effect; nearly all actives have a fitted effect of over 60% in size
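Luminescence read-out: Huh7 cells stably expressing Rab9-luciferase, treated 24 h with compound at 37 °C, then lysed with luciferase reagent for 10 min at ambient before reading.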
FLuc modulator: qHTS profiling assay for firefly luciferase inhibitor/activator using purifed enzyme and Km concentrations of substrates (counterscreen for miR-21 project) | purified FLuc, Km substrates, luminescence inhibition | Potency, µM (highest dose often 57.5 µM), for inactives: top-dose activity change, negative = inhibition, usual class: inhibitors | AID 588342, 2011 | Luciferin 4-monooxygenase (Photinus pyralis), P08659 | 6.9% of 360,000 active;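 note: plate controls were vehicle for no effect and reference inhibitor for full effect; nearly all actives have a fitted effect of over 55% in size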
Target sequence (P08659 whole entry, looked up): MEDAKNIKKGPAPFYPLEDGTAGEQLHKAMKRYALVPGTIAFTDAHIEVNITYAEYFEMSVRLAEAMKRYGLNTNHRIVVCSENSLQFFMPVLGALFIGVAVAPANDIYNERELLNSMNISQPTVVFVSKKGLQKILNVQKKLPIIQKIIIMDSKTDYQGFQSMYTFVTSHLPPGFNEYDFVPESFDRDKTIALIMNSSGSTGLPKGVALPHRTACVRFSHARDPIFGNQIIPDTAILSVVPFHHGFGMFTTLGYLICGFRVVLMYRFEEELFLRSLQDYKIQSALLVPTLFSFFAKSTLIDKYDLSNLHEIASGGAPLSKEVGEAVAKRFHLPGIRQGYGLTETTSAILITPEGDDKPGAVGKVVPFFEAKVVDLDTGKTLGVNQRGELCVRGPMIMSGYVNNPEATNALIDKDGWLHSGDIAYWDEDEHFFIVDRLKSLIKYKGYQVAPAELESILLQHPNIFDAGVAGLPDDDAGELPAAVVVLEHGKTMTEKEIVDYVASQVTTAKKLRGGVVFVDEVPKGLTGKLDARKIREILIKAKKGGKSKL
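Purified P. pyralis luciferase (10nM final) with 10uM D-luciferin and 10uM ATP (Km levels) in 50mM Tris acetate pH 7.5, 10mM Mg acetate, 0.01% Tween-20, 0.05% BSA; qHTS 6-point titration, ~60 µM downward; luminescence read.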
ELG1 repair inh: qHTS screen for small molecules that inhibit ELG1-dependent DNA repair in human embryonic kidney (HEK293T) cells expressing luciferase-tagged ELG1; HEK293T ELG1-luciferase reporter, luminescence, 16 h; DNA damage induced by 5-fluorouridine; 2.3% of 330,000 active; Potency, µM (series often up to 46.1 µM), for inactives: top-dose activity change, negative = inhibition, most hits filed as inhibitors; note: % is set by controls: 0 for no effect and ±100 for the full control effect; nearly all actives have a fitted effect of over 55% in size
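In this reporter screen, reduction of luminescence relative to DMSO vehicle indicated activity. Compounds and 5-fluorouridine were added together to 2,000 cells per well, incubated for 16 hr at 37 °C, then developed with ONE-Glo.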
* marks the source's active call; other numbers are inactive results; ? = inconclusive; · = not tested or not shown; [ ] = remark or other dose. An excerpt weighted towards active compounds, which were near 9.2% of everything screened. Calls come from the whole dose curve; as a rule, active = well fitted curve in the direction sought with a large enough effect; inconclusive = small, poorly fitted or top-dose-only effect, or another doubt; inactive = no such curve, though single readings can be large; an effect the other way counts as inactive or inconclusive. Potency is the fitted concentration of half-maximal effect.

SMILES	SMN2 splice up	NPC1 prom act	ELG1 genotoxic	Rab9 prom act	FLuc modulator	ELG1 repair inh
CC(=O)c1cccc(NC(=O)CSc2n[nH]c(-c3ccncc3)n2)c1	·	1%	2%	-12%	?	14%
O=[N+]([O-])c1ccc2nc(-c3ccccc3)[nH]c2c1	7.1µM*	2.8µM*	?	2.5µM*	5.4µM*	?
C/C(=N\OC(=O)c1ccc(F)cc1)c1sc(-c2ccccc2)nc1C	20µM*	2µM*	?	1.6µM*	5%	?
CCOC(=O)CC1=C(C(=O)OCC)C(c2ccc(C)o2)C(C#N)=C(N)O1 (stereo not drawn)	2%	-3%	0%	2%	4%	8%
COc1c(O)ccc(/C=C(\C#N)c2nc3ccccc3[nH]2)c1[N+](=O)[O-]	18%	6%	1%	12%	27µM*	17%
O=S(=O)(CCN1CCSCC1)c1ccccc1	·	0%	2%	0%	-3%	21%
c1coc(-c2nnc(-c3ccco3)nn2)c1	·	?	4%	?	17µM*	9%
CC1(C)Cc2c(sc(NC(=O)c3ccco3)c2C#N)CO1	?	1.6µM*	?	3.2µM*	1.9µM*	?
CN1Cc2cccc3c2C(Cc2ccccc2S3)C1 (stereo not drawn)	-34%	0%	0%	1%	-2%	1%
COc1ccc(-n2c(-c3ccc(C)cc3)cc3c2CC(C)(C)CC3=O)c(OC)c1	-20%	·	·	·	2%	·
Cc1ccc(NC(=O)Cn2c(=O)n(Cc3nc(C)no3)c(=O)c3cc4c(cc32)OCO4)c(C)c1	·	·	·	·	-1%	·
Cc1cccc(NC(=S)NCc2ccccn2)c1	19%	-2%	1%	-7%	3%	9%
CCOc1ccc(NC(=O)c2cccnc2C(=O)O)cc1	8%	9%	8%	4%	?	?
CCn1cc2c(n1)-c1c(oc(C(=O)Nc3cccc(C(F)(F)F)c3)c1C)CC2	·	·	·	·	0%	·
O=C(Nc1ccc(F)cc1)Nc1ccccc1F	16µM*	2.5µM*	?	1.4µM*	7.6µM*	?
Cc1ccc(C)c(NC(=O)c2cc3ccccc3o2)c1	·	?	17%	4µM*	13µM*	?
CCn1c(SCC#N)nc2ccccc2c1=O	·	-2%	4%	?	7%	4%
Cc1ccccc1C(=O)N1CCN(c2ccc(N3CCOCC3)nn2)CC1	·	0%	-2%	-1%	4%	16%
COc1ccc(-c2csc3nc(-c4cccnc4)nc(Cl)c23)cc1OC	-105%	-8%	-3%	-4%	-15%	?
Cc1ccc(-c2[nH]n3c(=O)c4c(nc3c2C)CCCC4)cc1	21%	?	?	?	?	23%
Cc1ccc(C(=O)CSc2ccc(-c3ccncc3)nn2)cc1	-10%	-13%	-7%	-10%	-3%	?
CCC(C)NS(=O)(=O)c1ccc(OCC(=O)Nc2ccc3c(c2)OCCO3)cc1 (stereo not drawn)	-10%	-1%	-1%	0%	1%	7%
CCOC(=O)C1=NOC(CNc2ncc(C(F)(F)F)cc2Cl)C1 (stereo not drawn)	9%	2%	0%	-7%	-1%	13%
c1ccc(B2OC[C@@H]3OB(c4ccccc4)O[C@H]([C@@H]4COB(c5ccccc5)O4)[C@@H]3O2)cc1	4%[9.22 µM]	·	·	·	·	·
Clc1ccccc1/C=C/c1nc(-c2ccccn2)no1	·	0.22µM*	?	?	0.11µM*	?
SMILES	SMN2 splice up	NPC1 prom act	ELG1 genotoxic	Rab9 prom act	FLuc modulator	ELG1 repair inh
Cn1c2ccccc2c(=O)c2cc(C#CC3(O)CCCCC3)ccc21	·	?	0.12µM*	?	0.076µM*	?
CC(C)(C)c1ccc(C(=O)Nc2ccc(NC(=O)c3ccc(Cl)c(Cl)c3)cc2)cc1	-8%	·	·	·	1%	·
Cn1c(=O)n(C/C=C/c2ccccc2)c(=O)c2c1nc1n2CCCN1c1ccc(F)cc1	-26%	0%	-8%	11%	-1%	23µM*
CC(OC(=O)c1ccccc1NCCO)C(=O)NCC(=O)Nc1ccc(F)c(F)c1F (stereo not drawn)	·	-5%	-3%	3%	0%	-5%
Cc1csc(NC(=O)c2cccc(C)c2C)n1	·	3.2µM*	?	2.8µM*	15µM*	?
Cc1ccc(S(=O)(=O)Nn2c(O)c(C=C3N=c4ccccc4=N3)sc2=S)cc1	·	0%	-3%	2%	17µM*	0%
Cc1nn(Cc2ccc(Cl)cc2)c(C)c1NC(=O)c1noc2c1CCCCC2	-26%	-3%	-8%	-6%	3%	23µM*
CCC(=O)NNc1ncnc2c1cnn2-c1ccc(C)c(Cl)c1	·	·	·	·	21µM*	·
COc1ccc(C(C(C(=O)c2ccco2)N2CCOCC2)N2CCOCC2)cc1 (stereo not drawn)	-2%	0%	2%	-7%	13µM*	16%
O=C(NC1CCN(c2ncccn2)CC1)c1ccccc1F	·	1%	1%	-1%	1%	?
Cc1cccc(N2CCN(C(=O)CSc3ccc4c(c3)OCCO4)CC2)c1C	·	0%	-5%	-13%	1%	11µM*
COc1ccc(CNC(=O)Nc2ccccc2)cc1	·	?	?	3.5µM*	19µM*	?
CCOc1ccc(NC(=O)c2ccco2)c([N+](=O)[O-])c1	14µM*	2µM*	?	1.6µM*	2.4µM*	?
O=C(Nc1ccc(O)c(-c2nc3ccccc3o2)c1)c1ccco1	8%	·	·	·	0%	·
Cc1cccc(CSc2ccc3nnc(CCNS(=O)(=O)c4ccccc4)n3n2)c1	·	·	·	·	-9%	·
COc1ccc(/C(=N/Nc2ncnc3ccccc23)C(=O)O)cc1	·	2%	?	1%	?	?
Cc1ccc(C(=O)Nc2sc(C(=O)N(C)C)c(C)c2C#N)cc1	26%	-1%	9%	-2%	?	1%
CCCC(=O)Nc1cccc(NC(=O)c2ccc3c(c2)OCO3)c1	?	8%	0%	4%	?	1%
C=CCc1cccc2cc(C(=O)O)c(=O)oc12	-10%	-1%	0%	1%	2%	10%
O=C(Nc1cccc(O)c1)c1c(O)c2ccccc2[nH]c1=O	·	?	?	?	3.8µM*	?
